Results from PubChem BioAssay (EPA / NIEHS).
Where a structure was tested more than once in an assay, its records may differ in their call. Calls of active or inactive are those of the source. The calls were made as follows: active = hit-call score of the fitted dose curve at least 0.9, where 1 is the maximum; inactive = score below 0.9.

Legend:
[1] = read-out: Macrophage colony-stimulating factor (MCSF), CSF1 (gene 1435); assay: BSK_hDFCGF_MCSF: BioMAP Diversity Plus: hDFCGF Assay for Macrophage colony-stimulating factor (MCSF) Biomarker Activity (AID 2283060); conditions: primary human foreskin fibroblasts; actives raise or lower the signal
Outline: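 ELISA read-out of M-CSF in human dermal foreskin fibroblast cultures, 24 h after chemical dosing; gain or loss of signal fitted bidirectionally relative to DMSO baseline.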

[2] = BSK_hDFCGF_SRB: Viability Assessment in the BioMAP Diversity Plus: hDFCGF Assay (AID 2283061); conditions: primary human foreskin fibroblasts;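 also: cells exposed to compound for 24 h before the read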
Outline: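 Primary human foreskin fibroblasts; 24 h post-dose; fixed 10% TCA, stained 0.1% SRB, A560 read; total protein as overt cytotoxicity measure; curves fit bidirectionally vs DMSO control.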

[3] = read-out: Monokine induced gamma interferon (MIG), CXCL9 (gene 4283); assay: BSK_hDFCGF_MIG: BioMAP Diversity Plus: hDFCGF Assay for Monokine induced gamma interferon (MIG) Biomarker Activity (AID 2283063); conditions: primary human foreskin fibroblasts; actives raise or lower the signal
Outline: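 Fibroblasts (human foreskin, primary) dosed, 24 h, MIG by ELISA; fit bidirectional vs DMSO.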

[4] = read-out: Matrix Metallopeptidase 1 (MMP1), MMP1 (gene 4312); assay: BSK_hDFCGF_MMP1: BioMAP Diversity Plus: hDFCGF Assay for Matrix Metallopeptidase 1 (MMP1) Biomarker Activity (AID 2283064); conditions: primary human foreskin fibroblasts; actives raise or lower the signal
Outline: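 MMP1 levels quantified by ELISA 24 h after dosing human dermal fibroblast cultures, with parallel SRB total-protein staining for overt cytotoxicity. Data fitted in both directions against DMSO baseline.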

[5] = read-out: Vascular cell adhesion molecule 1 (VCAM1), VCAM1 (gene 7412); assay: BSK_hDFCGF_VCAM1: BioMAP Diversity Plus: hDFCGF Assay for Vascular cell adhesion molecule 1 (VCAM1) Biomarker Activity (AID 2283065); conditions: primary human foreskin fibroblasts; actives raise or lower the signal
Outline: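 ELISA read-out of VCAM-1 on human skin fibroblasts, 24 h post-dose; gain or loss of signal fitted bidirectionally against DMSO baseline.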

[6] = read-out: Plasminogen activator inhibitor-1 (PAI1), SERPINE1 (gene 5054); assay: BSK_hDFCGF_PAI1: BioMAP Diversity Plus: hDFCGF Assay for Plasminogen activator inhibitor-1 (PAI1) Biomarker Activity (AID 2283066); conditions: primary human foreskin fibroblasts; actives raise or lower the signal
Outline: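 ELISA readout of PAI-1 from primary human skin fibroblast cultures, 24 h after compound addition. Gain or loss of signal was fitted bidirectionally against DMSO baseline.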

[7] = read-out: Intercellular Adhesion Molecule 1 (ICAM1), ICAM1 (gene 3383); assay: BSK_KF3CT_ICAM1: BioMAP Diversity Plus: KF3CT Assay for Intercellular Adhesion Molecule 1 (ICAM1) Biomarker Activity (AID 2283067); conditions: primary human keratinocytes with fibroblasts; actives raise or lower the signal
Outline: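 ELISA readout of ICAM-1; KF3CT human skin co-culture (keratinocytes + foreskin fibroblasts), 24 h post-dose; gain/loss fit vs DMSO baseline.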

[8] = read-out: Interferon-gamma inducible Protein 10 (IP10), CXCL10 (gene 3627); assay: BSK_KF3CT_IP10: BioMAP Diversity Plus: KF3CT Assay for Interferon-gamma inducible Protein 10 (IP10) Biomarker Activity (AID 2283068); conditions: primary human keratinocytes with fibroblasts; actives raise or lower the signal
Outline: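 Signal is secreted/surface IP-10 by ELISA in a human primary skin co-culture of keratinocytes and foreskin fibroblasts, taken 24 h post-dosing; DMSO served as negative control.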

[9] = BSK_KF3CT_SRB: Viability Assessment in the BioMAP Diversity Plus: KF3CT Assay (AID 2283069); conditions: primary human keratinocytes with fibroblasts;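 also: total protein by sulforhodamine B staining as a cytotoxicity measure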
Outline: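 Cytotoxicity was gauged by SRB staining (0.1% SRB, 10% TCA fixation, 560 nm) of parallel cultures at 24 h. The cells were primary human skin keratinocytes co-cultured with fibroblasts, and activity was fitted in both directions against DMSO.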

[10] = read-out: Interleukin-1 alpha (IL1a), IL1A (gene 3552); assay: BSK_KF3CT_IL1a: BioMAP Diversity Plus: KF3CT Assay for Interleukin-1 alpha (IL1a) Biomarker Activity (AID 2283070); conditions: primary human keratinocytes with fibroblasts; actives raise or lower the signal
Outline: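 IL-1a was detected by ELISA 24 h after chemical treatment of a co-culture of human skin keratinocytes and foreskin fibroblasts. Gain or loss of signal was fitted against the DMSO baseline.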

[11] = read-out: TIMP metallopeptidase inhibitor 2 (TIMP2), TIMP2 (gene 7077); assay: BSK_KF3CT_TIMP2: BioMAP Diversity Plus: KF3CT Assay for TIMP metallopeptidase inhibitor 2 (TIMP2) Biomarker Activity (AID 2283071); conditions: primary human keratinocytes with fibroblasts; actives raise or lower the signal
Outline: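 ELISA readout of TIMP-2 in keratinocyte plus foreskin fibroblast co-cultures (human skin primary cells), 24 h post-dose. Gain or loss of signal fitted relative to DMSO.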

[12] = read-out: C-C motif chemokine 2 (Homo sapiens) (UniProt P13500); assay: BSK_KF3CT_MCP1: BioMAP Diversity Plus: KF3CT Assay for Monocyte Chemoattractant Protein 1 (MCP1/CCL2) Biomarker Activity (AID 2283073); conditions: primary human keratinocytes with fibroblasts; actives raise or lower the signal
Outline: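 KF3CT skin co-culture (keratinocytes/foreskin fibroblasts), 24 h post-dose; MCP-1 by ELISA; gain/loss of signal fit bidirectionally vs DMSO baseline.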

[13] = read-out: Matrix Metallopeptidase 9 (MMP9), MMP9 (gene 4318); assay: BSK_KF3CT_MMP9: BioMAP Diversity Plus: KF3CT Assay for Matrix Metallopeptidase 9 (MMP9) Biomarker Activity (AID 2283074); conditions: primary human keratinocytes with fibroblasts; actives raise or lower the signal;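 as to AC50: MMP9 protein level quantified by ELISA in the co-culture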
Outline: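 MMP-9 quantified by ELISA after 24 h chemical treatment of primary human skin keratinocyte/fibroblast co-cultures; gain or loss fitted against DMSO, with parallel SRB staining (0.1% SRB, 560 nm) for overt cytotoxicity.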

[14] = read-out: urokinase plasminogen activator (uPA), PLAU (gene 5328); assay: BSK_KF3CT_uPA: BioMAP Diversity Plus: KF3CT Assay for urokinase plasminogen activator (uPA) Biomarker Activity (AID 2283075); conditions: primary human keratinocytes with fibroblasts; actives raise or lower the signal
Outline: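 ELISA read-out of uPA 24 h after dosing human skin keratinocytes co-cultured with foreskin fibroblasts. Signal change fitted both ways relative to DMSO; sulforhodamine B on parallel cultures marks overt cytotoxicity.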

[15] = read-out: CD40, CD40 (gene 958); assay: BSK_LPS_CD40: BioMAP Diversity Plus: LPS Assay for CD40 Biomarker Activity (AID 2283076); conditions: primary human HUVEC with PBMC; actives raise or lower the signal
Outline: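 ELISA readout of CD40 in HUVEC/PBMC co-culture (BSK_LPS system), 24 h post-dosing; bidirectional curve fit, DMSO baseline; parallel SRB total-protein staining for cytotoxicity.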

[16] = read-out: Interleukin-8 (IL8), CXCL8 (gene 3576); assay: BSK_LPS_IL8: BioMAP Diversity Plus: LPS Assay for Interleukin-8 (IL8) Biomarker Activity (AID 2283078); conditions: primary human HUVEC with PBMC; actives raise or lower the signal
Outline: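 HUVEC + PBMC co-culture, LPS-activated; test chemicals dosed, IL-8 read by ELISA at 24 h. Bidirectional curve fit vs DMSO baseline (gain or loss of signal).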

[17] = BSK_LPS_SRB: Viability Assessment in the BioMAP Diversity Plus: LPS Assay (AID 2283079); conditions: primary human HUVEC with PBMC;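 also: total protein by sulforhodamine B absorbance as a cytotoxicity measure; measured one day after compound addition; fitted in both directions against DMSO so loss or gain of signal counts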
Outline: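 HUVEC + PBMC co-culture, LPS-stimulated; compound 24 h. 10% TCA fix, 0.1% SRB stain, A560. Bidirectional fit vs DMSO.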

[18] = read-out: TIMP metallopeptidase inhibitor 1 (TIMP1), TIMP1 (gene 7076); assay: BSK_hDFCGF_TIMP1: BioMAP Diversity Plus: hDFCGF Assay for TIMP metallopeptidase inhibitor 1 (TIMP1) Biomarker Activity (AID 2283062); conditions: primary human foreskin fibroblasts; actives raise or lower the signal
Outline: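 ELISA readout of TIMP-1 from human dermal foreskin fibroblast cultures 24 h post-dosing. Curves were fitted in both directions against DMSO baseline, with SRB total-protein staining in parallel cultures as a cytotoxicity check.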

[19] = read-out: Transforming growth factor beta 1 (TGFb1), TGFB1 (gene 7040); assay: BSK_KF3CT_TGFb1: BioMAP Diversity Plus: KF3CT Assay for Transforming growth factor beta 1 (TGFb1) Biomarker Activity (AID 2283072); conditions: primary human keratinocytes with fibroblasts; actives raise or lower the signal
Outline: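 Read-out: ELISA for TGF-b1 in keratinocyte/foreskin fibroblast human skin co-culture, 24 h after dosing; bidirectional curve fit vs DMSO baseline; gain or loss of signal scored.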

[20] = read-out: E-selectin (Homo sapiens) (UniProt P16581); assay: BSK_LPS_Eselectin: BioMAP Diversity Plus: LPS Assay for Eselectin Biomarker Activity (AID 2283077); conditions: primary human HUVEC with PBMC; actives raise or lower the signal
Outline: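 ELISA readout of E-selectin, 24 h post-dose, HUVEC + PBMC co-culture (LPS system). Gain or loss of signal vs DMSO baseline, bidirectional fit.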

Measured: AC50

E-selectin (Homo sapiens), sequence (P16581 whole entry, looked up): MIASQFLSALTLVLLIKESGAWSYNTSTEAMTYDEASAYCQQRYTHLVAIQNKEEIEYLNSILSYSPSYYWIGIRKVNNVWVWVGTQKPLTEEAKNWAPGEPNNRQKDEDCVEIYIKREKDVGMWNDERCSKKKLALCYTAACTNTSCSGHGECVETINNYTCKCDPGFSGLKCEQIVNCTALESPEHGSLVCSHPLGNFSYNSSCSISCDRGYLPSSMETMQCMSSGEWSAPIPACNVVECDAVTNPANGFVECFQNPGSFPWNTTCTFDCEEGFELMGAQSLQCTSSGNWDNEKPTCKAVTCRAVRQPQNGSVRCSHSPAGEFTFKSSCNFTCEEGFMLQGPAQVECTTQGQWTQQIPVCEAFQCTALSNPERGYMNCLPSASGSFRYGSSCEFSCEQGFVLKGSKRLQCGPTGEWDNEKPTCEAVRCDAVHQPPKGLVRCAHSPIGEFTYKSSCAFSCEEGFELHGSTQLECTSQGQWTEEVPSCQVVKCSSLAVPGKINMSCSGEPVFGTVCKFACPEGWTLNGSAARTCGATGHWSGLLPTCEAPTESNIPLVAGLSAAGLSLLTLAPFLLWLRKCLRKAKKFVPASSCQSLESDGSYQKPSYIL

FC(F)(Br)C(F)(F)C(F)(F)C(F)(F)C(F)(F)C(F)(F)Br
inactive: [1] | [2] | [3] | [4] | [5] | [6] | [7] | [8] | [9] | [10] | [11] | [12] | [13] | [14] | [15] | [16] | [17]

CCc1ccc(C(c2ccc(CC)cc2)C(Cl)Cl)cc1
inactive: [7] | [14] | [16]
active: [1] 26 µM | [2] 13.8 µM | [18] 20 µM | [3] 31.8 µM | [4] 30.1 µM | [6] 12.3 µM | [8] 13.6 µM | [9] 29.2 µM | [10] 20 µM | [11] 13 µM | [19] 20 µM | [12] 10.1 µM | [13] 11.9 µM | [15] 14.2 µM | [17] 25.1 µM

FC(F)(F)C(F)(F)C(F)(F)C(F)(F)C(F)(F)CCI
inactive: [1] | [18] | [3] | [4] | [6] | [7] | [8] | [9] | [10] | [11] | [12] | [13] | [14] | [15] | [20] | [16] | [17]
active: [1] 23.4 µM | [3] 30 µM | [4] 8.91 µM

Oc1ccc(Nc2ccccc2)cc1
inactive: [1] | [2] | [3] | [4] | [7] | [8] | [9] | [11] | [12] | [13] | [14] | [20] | [16] | [17]
active: [6] 17.1 µM | [10] 5.84 µM | [19] 20 µM | [15] 20 µM

FC(F)(F)C(F)(F)C(F)(F)C(F)(F)CCI
active: [3] 49.3 µM
inactive: [1] | [2] | [3] | [4] | [6] | [7] | [8] | [9] | [10] | [11] | [12] | [13] | [14] | [15] | [16] | [17]

OCC(F)(F)C(F)(F)C(F)(F)C(F)F
inactive: [1] | [2] | [3] | [4] | [5] | [6] | [7] | [8] | [9] | [10] | [11] | [12] | [13] | [14] | [15] | [20] | [16] | [17]
active: [6] 1.98 µM
